Measurements taken from PubChem BioAssay (NCI).
Compounds without any hit were thinned out: in the full panel of roughly 83,000, 20% have a hit.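 Results are percent growth after 48 hours of single-concentration exposure. 100 means growth as in untreated cells, lower positive values show inhibition; negative values down to -100 show cell death.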 Active and inactive are the calls of the source. Rule for the calls: active = growth percent below 10; inactive = the rest.

Columns and labels:
Experiment in all cases: NCI-60 one-dose screen, 48 h (100 = growth as untreated, 0 = no growth, -100 = all killed)
EKVX NSCLC = conditions: 10 µM unless noted
SN12C renal = conditions: 10 µM unless noted
UO-31 renal = conditions: 10 µM unless noted
TK-10 renal = conditions: 10 µM unless noted
ACHN renal = conditions: 10 µM unless noted
CAKI-1 renal = conditions: 10 µM
CCRF-CEM leukemia = conditions: 10 µM unless noted
MOLT-4 leukemia = conditions: 10 µM unless noted
SR leukemia = conditions: 10 µM unless noted
RPMI-8226 leukemia = conditions: 10 µM unless noted
OVCAR-8 ovarian = conditions: 10 µM unless noted
OVCAR-5 ovarian = conditions: 10 µM unless noted
OVCAR-4 ovarian = conditions: 10 µM unless noted
SK-OV-3 ovarian = conditions: 10 µM unless noted
IGROV1 ovarian = conditions: 10 µM unless noted
HS 578T breast = conditions: 10 µM unless noted
NCI/ADR-RES ovarian = conditions: 10 µM unless noted
A498 renal = conditions: 10 µM unless noted

Measured: growth

C/C(=N\NC(=S)Nc1ccc(Br)cc1)c1cc2ccccc2oc1=O
inactive: EKVX NSCLC 40.6% | SN12C renal 35.2% | UO-31 renal 19.5% | TK-10 renal 42.4% | ACHN renal 14.9% | CCRF-CEM leukemia 12.5% | MOLT-4 leukemia 18.1% | RPMI-8226 leukemia 16.3% | OVCAR-5 ovarian 41.3% | OVCAR-4 ovarian 28.2% | SK-OV-3 ovarian 26.1% | IGROV1 ovarian 24.6% | HS 578T breast 20.5% | NCI/ADR-RES ovarian 11.4%
active: CAKI-1 renal 9.07% | SR leukemia 0.863% | OVCAR-8 ovarian 5.84%

COc1ccc([C@H]2[C@H](O)C(=O)N2c2cc(OC)c(OC)c(OC)c2)cc1
inactive: EKVX NSCLC 44.4% | SN12C renal 20.3% | TK-10 renal 69.8% | ACHN renal 26.8% | CAKI-1 renal 28.4% | CCRF-CEM leukemia 26.7% | RPMI-8226 leukemia 22.8% | OVCAR-5 ovarian 29.5% | OVCAR-4 ovarian 69.8% | IGROV1 ovarian 29.6% | HS 578T breast 16.6% | NCI/ADR-RES ovarian 18%
active: A498 renal -17.5% | OVCAR-8 ovarian 2.46%

COc1cc2oc(-c3cccc(NC(=O)c4cc(NC(=O)[C@H](C)N)ccc4Cl)c3)cc(=O)c2c(OC)c1OC
inactive: EKVX NSCLC 90.7% | SN12C renal 90.9% | TK-10 renal 99.8% | ACHN renal 91.3% | CAKI-1 renal 85.3% | A498 renal 71.8% | CCRF-CEM leukemia 71.7% | MOLT-4 leukemia 76.3% | SR leukemia 73.1% | RPMI-8226 leukemia 67.2% | OVCAR-8 ovarian 69% | OVCAR-5 ovarian 106% | OVCAR-4 ovarian 85.9% | SK-OV-3 ovarian 120% | HS 578T breast 99.9% | NCI/ADR-RES ovarian 88.6%

O=C1Nc2ccc(Cl)cc2/C1=C/c1ccc(OCc2ccc(Br)cc2F)cc1
inactive: EKVX NSCLC 97.5% | SN12C renal 103% | UO-31 renal 84.4% | TK-10 renal 116% | ACHN renal 103% | CAKI-1 renal 84.3% | CCRF-CEM leukemia 94.2% | MOLT-4 leukemia 98.9% | SR leukemia 97.2% | RPMI-8226 leukemia 95.8% | OVCAR-8 ovarian 99.8% | OVCAR-5 ovarian 101% | OVCAR-4 ovarian 100% | SK-OV-3 ovarian 98% | HS 578T breast 102% | NCI/ADR-RES ovarian 98.2%

Cc1cn(-c2cc(NC(=O)c3cncc(C#Cc4cnc5ccc(OCCCS(C)(=O)=O)nn45)c3)cc(C(F)(F)F)c2)cn1
active: CCRF-CEM leukemia 6.72% | MOLT-4 leukemia 9.79% | SR leukemia 2.78% | HS 578T breast -3.18%
inactive: EKVX NSCLC 16% | SN12C renal 16.7% | UO-31 renal 38.3% | TK-10 renal 33.8% | ACHN renal 56.2% | CAKI-1 renal 37.4% | RPMI-8226 leukemia 39.5% | OVCAR-8 ovarian 15.4% | OVCAR-5 ovarian 22.6% | OVCAR-4 ovarian 58.4% | SK-OV-3 ovarian 104% | IGROV1 ovarian 14.4% | NCI/ADR-RES ovarian 89.6%

CC(C)(C)n1nnnc1C(Nc1nccs1)c1cc2cccc3ccc4cccc1c4c32 (stereo not drawn)
inactive: EKVX NSCLC 91% | SN12C renal 98.5% | TK-10 renal 99% | ACHN renal 97.4% | CAKI-1 renal 51.1% | CCRF-CEM leukemia 98.7% | MOLT-4 leukemia 96.6% | SR leukemia 84.5% | RPMI-8226 leukemia 94.9% | OVCAR-8 ovarian 97.6% | OVCAR-5 ovarian 59.7% | OVCAR-4 ovarian 95.3% | SK-OV-3 ovarian 109% | IGROV1 ovarian 85.5% | HS 578T breast 88.3% | NCI/ADR-RES ovarian 103%

C(=C(\C1=NCCN1)n1cnc2ccccc21)/c1cccc2ccccc12
inactive: EKVX NSCLC 87.2% | SN12C renal 85.4% | TK-10 renal 90.9% | ACHN renal 87.2% | CAKI-1 renal 68.7% | CCRF-CEM leukemia 91.1% | MOLT-4 leukemia 93.2% | SR leukemia 84.7% | RPMI-8226 leukemia 87.2% | OVCAR-8 ovarian 95.8% | OVCAR-5 ovarian 81.4% | OVCAR-4 ovarian 93.3% | SK-OV-3 ovarian 89% | IGROV1 ovarian 89.7% | HS 578T breast 92.9% | NCI/ADR-RES ovarian 96.8%

Cc1cn(-c2cc(NC(=O)c3cncc(C#Cc4cnc5ccc(O[C@H]6CCOC6)nn45)c3)cc(C(F)(F)F)c2)cn1
inactive: EKVX NSCLC 89.9% | SN12C renal 72% | UO-31 renal 55.7% | TK-10 renal 133% | ACHN renal 87.7% | CAKI-1 renal 88.5% | CCRF-CEM leukemia 95.6% | MOLT-4 leukemia 88.9% | SR leukemia 47.8% | OVCAR-8 ovarian 92.6% | OVCAR-5 ovarian 80.3% | OVCAR-4 ovarian 90.1% | SK-OV-3 ovarian 119% | IGROV1 ovarian 65.3% | HS 578T breast 73.7% | NCI/ADR-RES ovarian 101%

COC(=O)c1nc(-c2ccc(C)cc2)oc1S(=O)(=O)N1CCN(c2oc(-c3ccccc3)nc2C#N)CC1
inactive: EKVX NSCLC 106% | SN12C renal 100% | TK-10 renal 111% | ACHN renal 100% | CAKI-1 renal 97.4% | A498 renal 85.8% | CCRF-CEM leukemia 39.8% | RPMI-8226 leukemia 97.7% | OVCAR-8 ovarian 102% | OVCAR-5 ovarian 108% | OVCAR-4 ovarian 106% | SK-OV-3 ovarian 119% | IGROV1 ovarian 106% | HS 578T breast 108% | NCI/ADR-RES ovarian 103%

COc1ccc(C2C(C#N)=C(N)Oc3c2sc2ccc(C)cc32)cc1 (stereo not drawn)
active: HS 578T breast 3.28%
inactive: EKVX NSCLC 53.4% | SN12C renal 34.9% | UO-31 renal 41.7% | TK-10 renal 81.4% | ACHN renal 44.9% | CAKI-1 renal 32.1% | CCRF-CEM leukemia 26.4% | MOLT-4 leukemia 45% | SR leukemia 25.7% | RPMI-8226 leukemia 36.5% | OVCAR-8 ovarian 56% | OVCAR-5 ovarian 51.4% | OVCAR-4 ovarian 63% | SK-OV-3 ovarian 41.2% | IGROV1 ovarian 39.8% | NCI/ADR-RES ovarian 23.6%

Nc1nc(-c2cccc([N+](=O)[O-])c2)c(N=Nc2cccc(Cl)c2)s1
inactive: EKVX NSCLC 41.9% | SN12C renal 53.2% | UO-31 renal 33.5% | TK-10 renal 71.7% | ACHN renal 48.6% | CAKI-1 renal 23.2% | CCRF-CEM leukemia 36% | MOLT-4 leukemia 26.5% | SR leukemia 31.4% | RPMI-8226 leukemia 46.6% | OVCAR-8 ovarian 41.4% | OVCAR-5 ovarian 64.3% | OVCAR-4 ovarian 49.2% | SK-OV-3 ovarian 42.7% | IGROV1 ovarian 33.8% | HS 578T breast 55% | NCI/ADR-RES ovarian 38.9%

N#C/C(=C\c1ccc(N2CCCCC2)cc1)C(=O)Nc1sc2c(c1C#N)CCC2
inactive: EKVX NSCLC 98.4% | SN12C renal 88.9% | UO-31 renal 91.2% | TK-10 renal 108% | ACHN renal 72.5% | CAKI-1 renal 84.8% | MOLT-4 leukemia 104% | SR leukemia 97.6% | RPMI-8226 leukemia 69.3% | OVCAR-8 ovarian 99.8% | OVCAR-5 ovarian 93.7% | OVCAR-4 ovarian 84.5% | SK-OV-3 ovarian 96.6% | IGROV1 ovarian 102% | HS 578T breast 99.3% | NCI/ADR-RES ovarian 95.7%
active: CCRF-CEM leukemia -4.06%

N#Cc1ccc(S(=O)(=O)Nc2ccc(-c3cnc(N)[nH]3)cc2)cc1
inactive: EKVX NSCLC 105% | SN12C renal 102% | TK-10 renal 98.6% | ACHN renal 99.7% | CAKI-1 renal 92.3% | A498 renal 101% | CCRF-CEM leukemia 98.2% | RPMI-8226 leukemia 104% | OVCAR-8 ovarian 101% | OVCAR-5 ovarian 98.9% | OVCAR-4 ovarian 104% | SK-OV-3 ovarian 106% | IGROV1 ovarian 108% | HS 578T breast 98.3% | NCI/ADR-RES ovarian 102%

Cc1cn(-c2cc(NC(=O)c3cncc(C#Cc4cnc5ccc(O[C@@H]6CCOC6)nn45)c3)cc(C(F)(F)F)c2)cn1
active: EKVX NSCLC -9.97% | SN12C renal -8.41% | UO-31 renal -13.3% | TK-10 renal -19.2% | ACHN renal -93.6% | CAKI-1 renal 1.07% | CCRF-CEM leukemia 0.641% | MOLT-4 leukemia 2.18% | SR leukemia -35.6% | RPMI-8226 leukemia -29.8% | OVCAR-8 ovarian -49.7% | OVCAR-4 ovarian -33.1% | SK-OV-3 ovarian -22.3% | IGROV1 ovarian -9.41% | HS 578T breast -25.1%
inactive: NCI/ADR-RES ovarian 40.4%

COc1ccc(-c2ccnc3c(C#N)c(Nc4ccccc4)nn23)cc1OC
inactive: EKVX NSCLC 98.9% | SN12C renal 89.8% | UO-31 renal 67.9% | TK-10 renal 65.8% | ACHN renal 86.4% | CAKI-1 renal 60.2% | CCRF-CEM leukemia 93.8% | MOLT-4 leukemia 84.9% | SR leukemia 73.8% | RPMI-8226 leukemia 78.3% | OVCAR-8 ovarian 85.2% | OVCAR-5 ovarian 83.2% | OVCAR-4 ovarian 103% | SK-OV-3 ovarian 100% | HS 578T breast 84%

Cc1nc(-c2cc3ccccc3c(N3CCN(C)CC3)n2)cs1
inactive: EKVX NSCLC 96.3% | SN12C renal 90% | UO-31 renal 67% | TK-10 renal 98.2% | ACHN renal 94% | CAKI-1 renal 72.1% | CCRF-CEM leukemia 103% | MOLT-4 leukemia 98% | SR leukemia 102% | RPMI-8226 leukemia 99.2% | OVCAR-8 ovarian 98.8% | OVCAR-5 ovarian 104% | OVCAR-4 ovarian 102% | SK-OV-3 ovarian 97.1% | IGROV1 ovarian 97.3% | HS 578T breast 85.5% | NCI/ADR-RES ovarian 94.3%

CC(=O)Oc1ccc(CCN2C(=O)CSC2=S)cc1
inactive: EKVX NSCLC 97.3% | SN12C renal 69% | UO-31 renal 76.8% | TK-10 renal 57.9% | ACHN renal 93.6% | CAKI-1 renal 81.6% | CCRF-CEM leukemia 57.9% | MOLT-4 leukemia 88.2% | SR leukemia 68.9% | RPMI-8226 leukemia 37.6% | OVCAR-8 ovarian 103% | OVCAR-5 ovarian 97.9% | OVCAR-4 ovarian 93.8% | SK-OV-3 ovarian 113% | HS 578T breast 100% | NCI/ADR-RES ovarian 96.4%
